Common to all, as to experiment: NCI-60 one-dose screen, 48 h (100 = growth as untreated, 0 = no growth, -100 = all killed)
Common to all, as to conditions: 10 µM unless noted

Test [1] relates to EKVX NSCLC.
Test [2] concerns SN12C renal.
The subject of test [3] is UO-31 renal.
Test [4] deals with ACHN renal.
For test [5], the system named is CAKI-1 renal.
Test [6] deals with A498 renal.
Test [7] relates to CCRF-CEM leukemia.
The subject of test [8] is MOLT-4 leukemia.
In test [9] the test system is SR leukemia.
The test system of test [10] is RPMI-8226 leukemia.
Test [11] relates to OVCAR-8 ovarian.
Test [12] relates to OVCAR-5 ovarian.
Test [13] relates to OVCAR-4 ovarian.
Test [14] relates to SK-OV-3 ovarian.
Test [15] concerns IGROV1 ovarian.
The subject of test [16] is OVCAR-3 ovarian.
Test [17] has as its system HS 578T breast.
Test [18] concerns NCI/ADR-RES ovarian.
Test [19] relates to T-47D breast.

About 83,000 compounds went through this panel and 20% of them were active in at least one assay; those are over-represented in the sample as a whole.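 Activity criterion: percent growth below 10, measured after cells in 96-well plates were exposed to a single compound concentration for 48 hours.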 A number with no mark means an inactive call. Active and inactive are the calls of the source.

Among the data in PubChem BioAssay (NCI) are growth values, retold here.

As to `Cc1cccc2sc(/N=C(\N)C(Br)Br)nc12`, the growth in test [1] was 19.9%; in test [2], 18.2%; in [3] it was 30.6%; in [4], -13.5% (active); in test [5], 3.85% (active); in test [6], 38.7%. The growth in test [7] was 1.81% (active); in test [8], 2.63% (active); in test [9] it was -23.6% (active); in test [10] it was 2.19% (active); in test [11], 32.7%; in test [12], 41.2%. Further, the growth in test [13] is 64.7%; in test [14], 87.5%; in test [15] it was -65.7% (active); in test [16] it was 29.2%; in [17], 37.2%; in test [18] it was 17.6%. Moreover, the growth in test [19] is 41.4%.
For `COc1cc(OC)c(C2C(Cl)C(=O)N2Nc2ncnc3ccccc23)cc1OC` (configuration not stated), the growth was 95.3% in [1]; 98.3% in [2]; 78.8% in test [3]; 90.5% in test [4]; 91.8% in test [5]; 97.2% in [6]. In addition, the growth in test [7] was 102%; in test [8] it was 105%; in test [9], 104%; in test [10], 106%; in test [11], 104%; in test [12], 105%. Besides, the growth in test [13] was 104%; in test [14] it was 113%; in test [15], 83.5%; in test [16], 116%; in test [17], 107%; in [18], 105%. Moreover, in test [19], the growth was 96.1%.
With `Cc1ccc(C(=O)Nc2cccc(C(F)(F)F)c2)cc1Nc1nc(-c2cnccn2)nc2c1cnn2C`, the growth in test [1] was 77.3%; in [2] it was 64.7%; in [3], 37.8%; in [4], 53%; in [5], 48.9%; in [6], 53.9%. The growth in [7] was 78.2%; in test [8] it was 43.1%; in [9], 39.5%; in test [10] it was 61.8%; in test [11] it was 77.3%; in [12] it was 39.2%. Besides, the growth is 83.7% in test [13]; 97.9% in test [14]; 52.7% in test [15]; 97.9% in [16]; 51.2% in [17]; 75.6% in test [18]. Further, in test [19], the growth was 74.5%.
Turning to `CN(C)CCCOc1c2ccccc2nc2c1oc1ccc(Cl)cc12`, the growth in test [1] is 12.4%; in test [2] it was 12.4%; in [3], 4.84% (active); in test [4] it was 1.64% (active); in test [5], -6.35% (active); in test [6] it was -6.15% (active). The growth in test [7] is 16.8%; in [8], -1.53% (active); in test [9] it was -26.7% (active); in test [10], -20.8% (active); in test [11] it was 16.4%; in test [12], 12.4%. Further, the growth in [13] was 17.3%; in test [14], 20.5%; in [15], -5.97% (active); in test [16] it was 22%; in test [17] it was 25.7%; in test [18] it was 3.58% (active). Besides, the growth in test [19] is 31.2%.
Take `COc1cc(OC)c(C2SCC(=O)N2Nc2ncnc3ccccc23)cc1OC` (configuration not stated): the growth in [1] is 100%; in [2] it was 103%; in [3], 89.7%; in test [4] it was 106%; in test [5], 94%; in test [6] it was 81.8%. The growth was 107% in test [7]; 105% in test [8]; 104% in test [9]; 115% in [10]; 106% in [11]; 109% in test [12]. For the same molecule, the growth was 103% in [13]; 127% in test [14]; 106% in [15]; 119% in test [16]; 112% in [17]; 104% in test [18]. In test [19], the growth is 106%.
Take `O=C(CCCN1C(=O)/C(=C/c2ccccc2F)SC1=S)N1CCOCC1`: the growth in test [1] was 89.5%; in test [2], 87.6%; in test [3] it was 72.2%; in [4], 78.1%; in test [5], 89.2%; in [6], 82.8%. The growth is 71.6% in test [7]; 91.3% in [8]; 68% in test [9]; 75.1% in test [10]; 99% in test [11]; 94.5% in [12]. Besides, the growth in test [13] is 88.4%; in [14] it was 114%; in [15] it was 84.4%; in test [16], 112%; in test [17], 99.4%; in test [18], 104%. Further, in test [19], the growth was 45.6%.
Turning to `O=C1Nc2cc(Cl)ccc2/C1=C\c1ccc(OCc2ccc([N+](=O)[O-])cc2)cc1`, the growth in test [1] is 82.5%; in [2], 79.5%; in test [3] it was 50.7%; in test [4] it was 43%; in [5], 64.6%; in [6] it was 81%. In addition, the growth in [7] is 5.4% (active); in test [8], 97.4%; in test [9], 87.5%; in [10], 55.6%; in test [11] it was 78.8%; in test [12], 93.3%. Moreover, the growth was 43.6% in test [13]; 98% in [14]; 64.5% in test [15]; 87.8% in test [16]; 60.9% in test [17]; 73.3% in test [18]. Also, the growth in test [19] was 51.9%.
For `CN(C)S(=O)(=O)c1oc(-c2ccccc2)nc1C#N`, the growth in test [1] is 78.3%; in [2] it was 72.4%; in [3] it was -51% (active); in test [4], -83.9% (active); in [5] it was 53.7%; in test [6], 65.6%. Moreover, the growth was 1.79% (active) in test [7]; -13.1% (active) in test [8]; -19.7% (active) in [9]; 76% in test [10]; 94.4% in test [11]; 100% in test [12]. The growth in [13] is 99.7%; in [14], 136%; in test [15], 38.8%; in [16] it was 62.4%; in test [17], 107%; in test [18], 107%. In addition, in [19], the growth was 59.6%.
